In PubChem BioAssay (NCI):
Compounds without any hit were thinned out: in the full panel of roughly 79,000, 15% have a hit. Activity calls are given as the source filed them. Cut-off read from the data, not from the text of the source: active = growth inhibition above about 70%; inactive = the rest.

How the values were obtained:
[1] = NCI Yeast Anticancer Drug Screen. Data for the rad52 strain (AID 147);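 note: 0% = growth of vehicle-treated control cultures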; details: S. cerevisiae rad52 mutant growth inhibition, hits give high values
How it was run: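 Yeast strain carrying a DNA damage repair alteration was exposed to test compounds. Growth inhibition was measured relative to vehicle-treated controls.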

[2] = NCI Yeast Anticancer Drug Screen. Data for the wt1 strain (AID 149);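 note: 0% = growth of vehicle-treated wt1 cultures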; details: S. cerevisiae wt1 strain (SPY 50644) growth inhibition, hits give high values
How it was run: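 Measured: growth of wt1 yeast under compound versus vehicle treatment, reported as inhibition.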

[3] = NCI Yeast Anticancer Drug Screen. Data for the rad50EPP+ strain (AID 151);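 note: 0% = growth of vehicle-treated control cultures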; details: S. cerevisiae rad50 mutant strain, hits give high values
How it was run: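 Yeast strain carrying rad50 alteration (rad50EPP+) exposed to compounds; growth inhibition measured relative to vehicle-treated controls.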

[4] = NCI Yeast Anticancer Drug Screen. Data for the mgt1 strain (AID 153); details: S. cerevisiae mgt1 mutant growth inhibition, hits give high values
How it was run: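 Yeast mgt1 strain (DNA repair/cell-cycle alteration panel) exposed to compounds; growth inhibition measured relative to vehicle-treated controls.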

[5] = NCI Yeast Anticancer Drug Screen. Data for the rad50 strain (AID 155);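 note: 0% = growth of vehicle-only cultures of the same strain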; details: S. cerevisiae rad50 strain growth inhibition, hits give high values
How it was run: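 Growth of the mutant yeast was measured after compound exposure and referenced to vehicle-treated cultures.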

[6] = NCI Yeast Anticancer Drug Screen. Data for the mec2-1 strain (AID 157); details: S. cerevisiae mec2-1 strain, hits give high values
How it was run: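 mec2-1 yeast strain, carrying an alteration in DNA damage repair or cell cycle control, was exposed to compounds; growth inhibition was measured relative to vehicle-treated controls.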

[7] = NCI Yeast Anticancer Drug Screen. Data for the rad14 strain (AID 159);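 note: 0% = growth of vehicle-treated control cultures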; details: S. cerevisiae rad14 strain growth inhibition, hits give high values
How it was run: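 Here, inhibition of yeast growth was measured after compound exposure, using a strain with a genetic defect in DNA damage repair and vehicle-treated cultures as the reference.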

[8] = NCI Yeast Anticancer Drug Screen. Data for the CLN2oe strain (AID 163);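 note: 0% = growth of vehicle-only control cultures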; details: S. cerevisiae CLN2oe strain, hits give high values
How it was run: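 Yeast cells carrying a defined cell-cycle control alteration were exposed to test compounds. Growth inhibition was scored against vehicle-treated control cultures.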

[9] = NCI Yeast Anticancer Drug Screen. Data for the cln2 rad14 strain (AID 165);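 note: 0% = growth equal to vehicle treated cultures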; details: S. cerevisiae cln2 rad14 strain, hits give high values
How it was run: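 Yeast carrying cln2 and rad14 alterations (cell cycle control and DNA damage repair) were exposed to compounds. Growth inhibition was measured against vehicle-treated controls.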

[10] = NCI Yeast Anticancer Drug Screen. Data for the bub3 strain (AID 167); details: S. cerevisiae bub3 mutant strain, hits give high values
How it was run: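 Whole-cell yeast assay. The mutant strain was incubated with compounds, and growth inhibition was determined by comparison with vehicle-treated cells.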

[11] = NCI Yeast Anticancer Drug Screen. Data for the mlh1 strain (AID 171);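 note: 0% = growth of vehicle-treated control cultures of the same strain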; details: S. cerevisiae mlh1 strain growth inhibition, hits give high values
How it was run: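 Yeast carrying a defined genetic alteration in DNA damage repair or cell cycle control were exposed to test compounds. Growth inhibition was measured relative to vehicle-treated controls.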

[12] = NCI Yeast Anticancer Drug Screen. Data for the sgs1 strain (AID 173);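 note: 0% = growth of vehicle-only control cultures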; details: S. cerevisiae sgs1 mutant, hits give high values
How it was run: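 Yeast mutant strains carrying defined defects in DNA damage repair or cell cycle control were exposed to test compounds. Growth inhibition was scored against vehicle-treated controls.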

[13] = NCI Yeast Anticancer Drug Screen. Data for the mlh1 rad18 strain (AID 175); details: S. cerevisiae mlh1 rad18 strain growth inhibition, hits give high values
How it was run: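 Growth inhibition of the yeast strain was measured after compound exposure and expressed relative to vehicle-treated controls. The strain carries defined defects in DNA damage repair.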

[14] = at 5.0 µM (retest, dose inferred, filed as 0.5)
[15] = at 50.0 µM (retest, dose inferred, filed as 5.0)

Measured: growth inhibition

Cc1cccc(C)c1NC(=O)C(C#N)C1=C(Cl)C(=O)c2ccccc2C1=O (stereo not given)
active: [1]; at 11.0 µM 93% | [1]; at 33.0 µM 95% | [1]; at 100.0 µM 94% | [2]; at 11.0 µM 94% | [2]; at 33.0 µM 98% | [2]; at 100.0 µM 97% | [3]; at 11.0 µM 98% | [3]; at 33.0 µM 98% | [3]; at 100.0 µM 96% | [4]; at 3.7 µM 78% | [4]; at 11.0 µM 98% | [4]; at 33.0 µM 98% | [4]; at 100.0 µM 98% | [5]; [14] 95% | [5]; at 11.0 µM 97% | [5]; at 33.0 µM 97% | [5]; [15] 96% | [5]; at 50.0 µM 91.2% | [5]; at 100.0 µM 96% | [6]; [14] 99% | [6]; at 11.0 µM 98% | [6]; at 33.0 µM 98% | [6]; [15] 99% | [6]; at 50.0 µM 93.1% | [6]; at 100.0 µM 98% | [7]; at 3.7 µM 88% | [7]; at 11.0 µM 98% | [7]; at 33.0 µM 98% | [7]; at 100.0 µM 97% | [8]; at 11.0 µM 77% | [8]; at 33.0 µM 97% | [8]; at 100.0 µM 96% | [9]; [15] 98% | [9]; at 50.0 µM 92.8% | [10]; at 3.7 µM 70% | [10]; [14] 99% | [10]; at 11.0 µM 97% | [10]; at 33.0 µM 97% | [10]; [15] 98% | [10]; at 50.0 µM 92.2% | [10]; at 100.0 µM 95% | [11]; at 3.7 µM 78% | [11]; at 11.0 µM 98% | [11]; at 33.0 µM 98% | [11]; at 100.0 µM 98% | [12]; at 11.0 µM 97% | [12]; at 33.0 µM 98% | [12]; at 100.0 µM 97% | [13]; [14] 98% | [13]; [15] 98% | [13]; at 50.0 µM 91.7%
inactive: [1]; at 1.2 µM -43% | [1]; at 3.7 µM 46% | [2]; at 1.2 µM -24% | [2]; at 3.7 µM 24% | [3]; at 1.2 µM 14% | [3]; at 3.7 µM 67% | [4]; at 1.2 µM -4% | [5]; at 1.2 µM -11% | [5]; at 3.7 µM 23% | [6]; at 1.2 µM -7% | [6]; at 3.7 µM 62% | [7]; at 1.2 µM -2% | [8]; at 1.2 µM 3% | [8]; at 3.7 µM 16% | [9]; [14] 65% | [10]; at 1.2 µM 6% | [11]; at 1.2 µM -4% | [12]; at 1.2 µM 8% | [12]; at 3.7 µM 45%

CCCCCCCCCCCCCCN
active: [1]; at 100.0 µM 98% | [2]; at 100.0 µM 98% | [3]; at 100.0 µM 97% | [4]; at 100.0 µM 99% | [5]; [14] 100% | [5]; [15] 97% | [5]; at 50.0 µM 90.3% | [5]; at 100.0 µM 98%
inactive: [1]; at 1.2 µM 8% | [1]; at 3.7 µM 1% | [1]; at 11.0 µM -3% | [1]; at 33.0 µM 23% | [2]; at 1.2 µM 4% | [2]; at 3.7 µM -5% | [2]; at 11.0 µM -1% | [2]; at 33.0 µM 6% | [3]; at 1.2 µM -9% | [3]; at 3.7 µM 18% | [3]; at 11.0 µM 32% | [3]; at 33.0 µM 64% | [4]; at 1.2 µM -2% | [4]; at 3.7 µM 1% | [4]; at 11.0 µM -5% | [4]; at 33.0 µM 52% | [5]; at 1.2 µM 11% | [5]; at 3.7 µM 17% | [5]; at 11.0 µM 11% | [5]; at 33.0 µM 52% | [6]; at 1.2 µM -10% | [6]; at 3.7 µM -5%
